Source: PubChem
Hits are enriched below; roughly 9.2% of the tested compounds scored in any of these assays.
Rab9 prom act = activators of Rab9 promoter | Huh7 Rab9 promoter-luciferase reporter, luminescence, 24 h | hit rate 2.8% among 320,000 | Potency, µM (series often up to 9.22 µM), for the others: at the top dose activation, negative = inhibition, actives largely listed as activators; also: % of control where 0% means no effect; nearly all actives have a fitted effect of over 60% in size
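Huh7 reporter line, Rab9 promoter upstream of luciferase. Compound exposure 24 h at 37 °C in reduced-serum medium with 10% FBS. Read-out: luminescence.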
FLuc counter = firefly luciferase modulation, counter-screen for miR-21 project. purified FLuc, Km substrates, luminescence inhibition. Potency, µM (titrated, usually from 57.5 µM), without a hit: at the highest dose activity change, negative = inhibition, most hits filed as inhibitors. hit rate 6.9% among 360,000. AID 588342;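 also: plate controls were vehicle for no effect and reference inhibitor for full effect; nearly all actives have a fitted effect of over 55% in size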
Target sequence (P08659 whole entry, looked up): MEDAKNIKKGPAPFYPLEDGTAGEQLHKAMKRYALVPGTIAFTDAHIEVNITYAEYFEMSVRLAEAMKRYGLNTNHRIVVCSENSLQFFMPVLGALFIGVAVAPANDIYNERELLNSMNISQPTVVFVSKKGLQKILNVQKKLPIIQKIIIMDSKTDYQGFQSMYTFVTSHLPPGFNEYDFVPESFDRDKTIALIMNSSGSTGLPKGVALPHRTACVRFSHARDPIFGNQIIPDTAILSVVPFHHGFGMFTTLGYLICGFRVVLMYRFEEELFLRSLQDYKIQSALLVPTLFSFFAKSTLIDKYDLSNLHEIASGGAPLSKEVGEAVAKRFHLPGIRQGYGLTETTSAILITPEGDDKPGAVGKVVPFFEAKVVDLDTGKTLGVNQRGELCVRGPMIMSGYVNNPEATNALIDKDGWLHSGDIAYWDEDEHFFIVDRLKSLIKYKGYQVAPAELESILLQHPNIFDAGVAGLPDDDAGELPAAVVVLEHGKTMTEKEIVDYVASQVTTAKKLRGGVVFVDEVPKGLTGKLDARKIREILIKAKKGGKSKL
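Purified P. pyralis luciferase (10nM final) with 10uM D-luciferin and 10uM ATP (Km levels) in 50mM Tris acetate pH 7.5, 10mM Mg acetate, 0.01% Tween-20, 0.05% BSA; qHTS 6-point titration, ~60 µM downward; luminescence read.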
ELG1 genotox = genotoxicity induction in ELG1-luciferase HEK293T cells. HEK293T ELG1-luciferase reporter, luminescence, 16 h. Potency, µM (titrated, usually from 46 µM), for the others: at the highest dose activity change, positive = activation, usual class: activators. hit rate 1.3% among 330,000; also: % of control where 0% means no effect; nearly all actives have a fitted effect of over 60% in size
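Genotoxicity was scored as increased ELG1-luciferase reporter signal, measured by ONE-Glo luminescence (30 min, room temperature). Compound or vehicle exposure of the HEK293T reporter cells lasted 16 hr at 37°C.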
NPC1 prom act = activates the NPC1 promoter. Huh7 NPC1 promoter luciferase reporter, 24 h. Potency, µM (highest dose often 9.22 µM), without a hit: at the top dose activation, most hits filed as activators. hit rate 2.4% among 320,000. AID 485313; also: % of control where 0% means no effect; nearly all actives have a fitted effect of over 60% in size
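In 1536-well qHTS, Huh7 cells harboring an NPC1 promoter–luciferase construct received compound for 24 h; activation was quantified by luminescence following luciferase reagent addition.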
SMN2 splice enh = increases expression of the SMN2 splice variant; HEK293 SMN2-luciferase splicing reporter, luminescence, 30-36 h; Potency, µM (doses to about 46.1 µM), for inactives: at the top dose activity change, positive = activation, usual class: activators; hit rate 2.8% among 210,000; AID 1458; also: % of control where 0% means no effect; nearly all actives have a fitted effect of over 55% in size
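qHTS luciferase splicing reporter: luminescence rises when SMN2 exon 7 is included in transfected HEK293 cells. Compound exposure lasted 30-36 h at 37C, with 4.5 mM final sodium butyrate as control, followed by a ONE-Glo read.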
ELG1 repair inh = inhibitors of ELG1-dependent DNA repair in HEK293T cells; HEK293T ELG1-luciferase reporter, luminescence, 16 h; DNA damage induced by 5-fluorouridine; Potency, µM (top dose mostly 46.1 µM), without a hit: top-dose activity change, negative = inhibition, most hits filed as inhibitors; hit rate 2.3% among 330,000; also: % is scaled to controls: 0 for no effect and ±100 for the full control effect; nearly all actives have a fitted effect of over 55% in size
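5-Fluorouridine DNA damage + compound/DMSO, 2,000 cells/well, 16 h, 37 °C/5% CO2. ONE-Glo, 30 min RT, luminescence. Readout = decrease in reporter signal.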
Numbers without * were called inactive; ? = inconclusive; . = no result given. Calls follow the shape of the dose curve; as a rule, active = well fitted curve in the direction sought with a large enough effect; inconclusive = small, poorly fitted or top-dose-only effect, or another doubt; inactive = no such curve, though single readings can be large; an effect the other way counts as inactive or inconclusive. Potency is read from the fitted curve at half-maximal effect.

SMILES	Rab9 prom act	FLuc counter	ELG1 genotox	NPC1 prom act	SMN2 splice enh	ELG1 repair inh
COC(=O)c1ccc(NC(=O)C(C)Sc2nc(=O)cc(N)n2CCc2ccccc2)cc1 (centres undefined)	.	-9%	.	.	4%	.
C=CCN=Cc1c(C)[nH]n(-c2ccccc2)c1=O	3.5µM*	?	14%	29%	?	?
O=C(CNC(=S)NC(=O)c1ccccc1)c1ccccc1	6%	17µM*	16%	15%	?	?
COc1ccc(NC(=O)CN(C)C(=O)c2ccc(-c3ccccc3Cl)o2)cc1	0%	24µM*	12%	-1%	.	10%
Cc1nnc(C)n1/N=C/c1cc2ccccc2nc1Cl	-4%	-3%	5%	-1%	17%	4%
O=C(COC(=O)c1ccco1)Nc1ccc2c(c1)OCO2	-1%	?	0%	-1%	12%	6%
O=C(O)c1cc(Br)ccc1NN=C1CCCCC1	-1%	?	4%	0%	-10%	?
CC(C)(C)C(=O)Nc1ccc(-c2nc3ccc(NC(=O)C(C)(C)C)cc3[nH]2)cc1	.	1.9µM*	.	.	?	.
COC(=O)c1ccccc1NC(=O)/C=C/c1ccco1	28%	15µM*	-5%	10%	15%	?
O=C(Nc1cc([N+](=O)[O-])ccc1C(=O)Nc1cccnc1)c1ccccc1	2%	1%	8%	-5%	.	1%
COc1ccc(OCCOC(=O)Nc2ccccc2)cc1	-4%	-11%	0%	1%	.	-6%
Cc1ccc(CCNC(=O)CCCn2nc(C)c3c(C)n(-c4ccccc4)nc3c2=O)cc1	.	-10%	.	.	.	.
Cc1cc(C)c(NC(=O)CCn2c(=O)c3cccn3c3cccnc32)c(C)c1	.	0%	.	.	.	.
Cc1c(NC(=O)COC(=O)c2cc(-c3ccc(-c4ccccc4)cc3)nc3ccccc23)c(=O)n(-c2ccccc2)n1C	2.5µM*	0.85µM*	?	0.63µM*	0.63µM*	?
O=C(CSc1nnc(CNC(=O)c2c(F)cccc2Cl)o1)Nc1ccccc1F	.	2%	.	.	10%	.
CCCCn1c(N)c(N(CC)C(=O)C2CCC2)c(=O)[nH]c1=O	-1%	2%	-1%	-5%	.	12%
O=C(N=Nc1c(O)[nH]c2ccc(Br)cc12)c1cc(-c2cccs2)nc2ccccc12	-3%	-7%	6%	-5%	-68%	15%
O=C(COC(=O)COc1ccccc1F)Nc1ccc2c(c1)OCO2	-3%	0%	1%	-2%	.	9%
COCCCNC(=O)c1nn(-c2ccc(C)cc2)c(=O)n(C)c1=O	.	-2%	.	.	.	.
O=C(OCc1ccccc1)/C(=C/c1cccc2ccccc12)NC(=O)c1ccccc1	0%	0%	3%	-2%	20%	-7%
COC(=O)Cn1ncc2c(C)n(Cc3ccccc3)c(C)c2c1=O	?	12µM*	21µM*	?	18µM*	?
Cc1ccc2cc(CN(C(=O)c3cccc(Cl)c3)c3ccccc3)c(=O)[nH]c2c1	.	-2%	.	.	4%	.
Cc1ccc(N(CC(=O)NCCc2ccccc2C)S(=O)(=O)N(C)C)cc1	.	-7%	.	.	0%	.
Cc1cc(C)cc(OCc2ccc(C(=O)Nc3ccccc3F)o2)c1	.	-5%	.	.	7%	.
c1ccc(Nc2cccc(Nc3ccccc3)c2)cc1	23%	15µM*	?	24%	22%	?
SMILES	Rab9 prom act	FLuc counter	ELG1 genotox	NPC1 prom act	SMN2 splice enh	ELG1 repair inh
COc1ccccc1C(=O)Nc1ccncc1	-4%	6%	0%	-1%	.	-1%
Cc1cccc(C)c1NC(=O)c1ccc2nc(CCc3ccccc3)oc2c1	.	-16%	.	.	.	.
CCOC(=O)C1CCN(C(C(=O)Nc2ccc3c(c2)OCCO3)c2ccccc2)CC1 (centres undefined)	-1%	-2%	-2%	0%	-16%	11%
O=C1Nc2cccnc2N(C(=O)CCl)c2ccccc21	-32%	1%	-15%	-23%	.	21µM*
O=C(CCN1CCN(c2ccccc2)CC1)NNC(=O)Cc1ccc(Br)cc1	-2%	6%	2%	-1%	.	4%
O=C1/C(=C/c2cccnc2)Oc2cc(OS(=O)(=O)c3ccccc3)ccc21	10%	?	?	8%	0%	0%
CCC(=O)NCCc1nc2cc(NC(=O)c3cccc([N+](=O)[O-])c3)ccc2n1C	3.5µM*	?	?	?	.	?
Cc1ccc(NC(=O)CSc2nc(=O)n(Cc3ccccn3)c3c2CCC3)cc1F	.	-11%	.	.	.	.
c1ccc(CSc2ncnc3c2cnn3-c2ccccc2)cc1	?	12µM*	?	?	22µM*	?
COc1ccc(-c2[nH]c3ccccc3c2SCCNC(=O)c2ccccc2)cc1	-10%	-8%	-20%	-5%	-49%	16µM*
COc1cccc(C(=O)N/N=C/c2ccc(Oc3ccc([N+](=O)[O-])cn3)c(OC)c2)c1	1%	-15%	-4%	3%	-24%	-23%
COc1ccc(-c2ccc(=O)n(CC(=O)NCCc3ccccc3)n2)cc1	.	-9%	.	.	.	.
O=C(N=c1nc2ccccn2s1)c1ccccc1	?	0.19µM*	0.13µM*	0.89µM*	1.8µM*	?
Cc1nn2c(N)c(-c3ccccc3)cnc2c1-c1ccc(Cl)cc1	3.5µM*	5.4µM*	?	2.5µM*	.	?
O=C(Nc1ccc(C(=O)N2CCCCC2)cc1)c1nsc2ccccc12	.	1.3µM*	.	.	.	.
CC(C)(C)c1ccc(NC(=O)C(=O)C2C(=O)Nc3ccccc32)cc1 (centres undefined)	21%	12µM*	0%	15%	2%	12%
COc1ccc(C2CC(C(F)(F)F)n3nc(C(=O)NCc4cn(C)nc4C)c(Cl)c3N2)cc1 (centres undefined)	-8%	0%	-11%	-4%	-23%	23µM*
CCOC(=O)N1CCC(N2C(=O)c3ccccc3C2Nc2ccc3c(c2)OCCO3)CC1 (centres undefined)	11%	21µM*	?	1%	-25%	?
O=C(NCc1ccncc1)c1cc(C(=O)C2CC2)c[nH]1	-6%	-1%	4%	-3%	2%	13%
CCC(c1nnnn1CS(=O)(=O)c1ccc(C)cc1)N1CCN(c2nc3ccccc3s2)CC1 (centres undefined)	-14%	-1%	-10%	1%	-47%	8.2µM*
COc1ccc(/C=C2\SC(=O)N(CCc3nnc(N)s3)C2=O)cc1	1µM*	1.9µM*	?	2.5µM*	.	?
O=C(O)c1cc(-c2ccc(Br)s2)nc2ccccc12	26%	8.5µM*	9%	18%	.	?
